# Measurements reported in PubChem BioAssay (NCI).
# This is part of a sample that, as a whole, favours compounds with a hit. Of some 83,000 tested, about 20% had one in any assay.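 Results are percent growth after 48 hours of single-concentration exposure. 100 means growth as in untreated cells, lower positive values show inhibition; negative values down to -100 show cell death.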 Unmarked numbers belong to inactive results. Activity calls are given as the source filed them. How the source made its calls: active means growth percent below 10; inactive means the rest.
# Legend:
# Assay in all cases: NCI-60 one-dose screen, 48 h (100 = growth as untreated, 0 = no growth, -100 = all killed)
# Settings in all cases: 10 µM unless noted
# HCT-15 colon = tested on: HCT-15 colon
# HT29 colon = tested on: HT29 colon
# SNB-75 CNS = tested on: SNB-75 CNS
# SNB-19 CNS = tested on: SNB-19 CNS
# U251 CNS = tested on: U251 CNS
# PC-3 prostate = tested on: PC-3 prostate
# SK-MEL-5 melanoma = tested on: SK-MEL-5 melanoma
# UACC-62 melanoma = tested on: UACC-62 melanoma
# LOX IMVI melanoma = tested on: LOX IMVI melanoma
# SK-MEL-28 melanoma = tested on: SK-MEL-28 melanoma
# SK-MEL-2 melanoma = tested on: SK-MEL-2 melanoma
# EKVX NSCLC = tested on: EKVX NSCLC
# SN12C renal = tested on: SN12C renal
# UO-31 renal = tested on: UO-31 renal
# TK-10 renal = tested on: TK-10 renal
# ACHN renal = tested on: ACHN renal
# CAKI-1 renal = tested on: CAKI-1 renal
# MOLT-4 leukemia = tested on: MOLT-4 leukemia
# CCRF-CEM leukemia = tested on: CCRF-CEM leukemia
# A498 renal = tested on: A498 renal
SMILES,growth (HCT-15 colon),growth (HT29 colon),growth (SNB-75 CNS),growth (SNB-19 CNS),growth (U251 CNS),growth (PC-3 prostate),growth (SK-MEL-5 melanoma),growth (UACC-62 melanoma),growth (LOX IMVI melanoma),growth (SK-MEL-28 melanoma),growth (SK-MEL-2 melanoma),growth (EKVX NSCLC),growth (SN12C renal),growth (UO-31 renal),growth (TK-10 renal),growth (ACHN renal),growth (CAKI-1 renal),growth (MOLT-4 leukemia),growth (CCRF-CEM leukemia),growth (A498 renal)
N=C1C(c2nc3ccccc3s2)=C(O)CN1c1cc(Cl)cc(Cl)c1,38.6%,82.6%,128%,95.2%,64.7%,26.1%,88.9%,78.1%,67%,120%,105%,82.4%,86.2%,60.2%,115%,73.4%,78%,29.4%,,
COc1ccc(-c2[nH][nH]c(=O)c2-c2nc3ccccc3s2)cc1,95.4%,106%,88.9%,102%,101%,102%,102%,98%,99.9%,112%,104%,99.9%,98.4%,86.6%,108%,106%,,102%,99.1%,
COc1ccc(CNCCN2C(=O)c3ccc4c5c(ccc(c35)C2=O)C(=O)N(CCNCc2ccc(OC)c(OC)c2OC)C4=O)c(OC)c1OC,-51.2% (active),-45.7% (active),-12.6% (active),-13.6% (active),-46.1% (active),0.0353% (active),-93.9% (active),-72.2% (active),-27.9% (active),-7.81% (active),-62.9% (active),-28.3% (active),-77.3% (active),-19.6% (active),30.3%,,-12.3% (active),-35.2% (active),-14.8% (active),
COc1cccc2c1c1nc3cc(C)c(C)cc3nc1n2CCN(C)C,13.1%,11%,34%,25.4%,25.9%,18.3%,10.7%,14.6%,1.15% (active),36%,11%,25.7%,16.9%,6.86% (active),52.1%,-12.3% (active),,10.5%,27.6%,
NC1=NN=C(N)C1=Cc1cc2ccccc2n2nnnc12,104%,104%,94.3%,95.8%,89%,86.6%,101%,93.2%,85.1%,116%,102%,77%,97.9%,77.1%,114%,102%,91.1%,94.6%,97.5%,
CCCOC(=O)N[C@H]1CCc2cc(OC)c(OC)c(OC)c2-c2ccc(SC)c(=O)cc21,14.8%,14.2%,34.3%,36.2%,19.6%,29.5%,-14.6% (active),41.5%,18.6%,58.7%,50.8%,51.5%,29.5%,38.3%,48.2%,27.8%,19.8%,7.04% (active),4.23% (active),
CC(C)(C)c1cc(C=O)cc(C(C)(C)C)c1O,102%,102%,83.6%,101%,96.3%,87.6%,92%,85.4%,98.4%,111%,96.2%,126%,104%,103%,93.2%,,113%,14.8%,14.3%,105%
CC(=O)O[C@@H]1C2CCC3C(CC[C@@]4(C)C3CC[C@@H]4C(C)N(C)C)[C@@]2(C)CC[C@@H]1NC(=O)C=C(C)C (some centres undefined),-58.1% (active),-39.5% (active),12%,65.6%,14.9%,10.5%,-93.1% (active),-49.9% (active),-43.5% (active),-91.7% (active),31.9%,30.8%,32.7%,6.19% (active),47.2%,,-6.25% (active),-50.6% (active),-12% (active),60.6%
O=C(CSc1nc2ccccc2[nH]1)NCc1ccccc1,105%,99.4%,74.5%,97.8%,106%,98.8%,102%,95.2%,98.3%,102%,120%,101%,95.8%,83.6%,4.87% (active),,82.1%,,103%,
CC(C)N1C(=O)/C(=C2\SC(=S)N(C(C)C)C2=O)SC1=S,98.5%,96.8%,62.3%,92.6%,90.8%,89.3%,97.9%,91.7%,90%,97.8%,96.8%,82.9%,93.1%,78.6%,88.2%,100%,93.7%,101%,87.8%,
COc1cc2c(c(OC)c1OC)-c1ccc(NNC(=S)N(Cc3cccc(C[N+](Cc4cccc(CNC56CC7CC(CC(C7)C5)C6)c4)(Cc4cccc(CNC56CC7CC(CC(C7)C5)C6)c4)Cc4cccc(CN(C(=S)NNc5ccc6c(cc5=O)[C@@H](NC(C)=O)CCc5cc(OC)c(OC)c(OC)c5-6)C56CC7CC(CC(C7)C5)C6)c4)c3)C34CC5CC(CC(C5)C3)C4)c(=O)cc1[C@@H](NC(C)=O)CC2 (some centres undefined),9.96% (active),-5.79% (active),31.7%,16%,5.78% (active),12.2%,-94.2% (active),15.5%,-20.1% (active),33.3%,-20.3% (active),44.7%,12.2%,39.7%,48.7%,,29%,-17% (active),-6.54% (active),-5.83% (active)
CCCOC(=O)N[C@H]1CCc2c(Cl)c(OC)c(OC)c(OC)c2-c2ccc(SC)c(=O)cc21,12.9%,14.7%,31.2%,31%,23.2%,24%,-10.3% (active),30.9%,10.7%,68.8%,48.2%,48.1%,20.5%,23.1%,49.3%,30.7%,,8.02% (active),7.4% (active),
COc1cc(/C=N/NC(=O)c2cnn3c2NC(c2ccccc2)C3)ccc1OCc1ccccc1 (centres undefined),2.36% (active),-35.6% (active),26.1%,19.3%,4.86% (active),-31% (active),5.94% (active),-33.7% (active),22%,24.1%,6.28% (active),32.1%,29.2%,32.6%,-0.854% (active),10.7%,,14.7%,17.1%,
NS(=O)(=O)c1ccc(CCN2C(=O)c3cc(Cl)c(Cl)cc3C2=O)cc1,103%,89.3%,98.3%,109%,102%,99.2%,105%,103%,98.2%,110%,96.5%,103%,107%,93%,88.5%,,96.6%,92.4%,98%,104%
CN(CCN(C)c1ccc(C(=N)N)cc1)c1ccc(C(=N)N)cc1,102%,108%,99.6%,121%,95.4%,81.3%,92%,78.7%,99.9%,108%,94.4%,94.4%,74.3%,79.8%,115%,,68.6%,,-72% (active),71.4%
Cc1nc2sccn2c1-c1nc2sccn2c1/C=C1/C(=O)Nc2ccccc21,29.4%,0.756% (active),15.2%,31.5%,24.6%,28.7%,20.5%,33.6%,36.3%,45.3%,61%,56.6%,65.6%,39.6%,70.9%,41.5%,,,35%,5.72% (active)
